Molecules are shown by their SMILES.

Holding throughout (type): functional
The test system of experiment [1] is Plasmodium falciparum. The experiment in a line: GSK_TCMDC: Inhibition of Plasmodium falciparum 3D7 in whole red blood cells, using parasite LDH activity as an index of growth. Test compounds present at 2uM.
For experiment [2], the system named is Plasmodium falciparum. The experiment in a line: GSK_TCMDC: Inhibition of Plasmodium falciparum Dd2 in whole red blood cells, using parasite LDH activity as an index of growth. Test compounds present at 2uM.
A further experiment concerns HepG2. The experiment in a line: GSK_TCMDC: Percent inhibition of human HepG2 cell line. Test compounds present at 10uM.

As usually defined, the Inhibition is the relative decrease from the control value, in per cent. For the compound `CC(C)(C)NC(=O)COC(=O)c1c2c(nc3ccccc13)C(=Cc1ccc3c(c1)OCO3)CCC2`, the Inhibition with Plasmodium falciparum [1] is recorded as 90%; in the experiment with Plasmodium falciparum [2], 82%; with HepG2 it was 7%.
On to `O=C1COc2ccc3ccccc3c21`, for which the Inhibition was 99% in the experiment with Plasmodium falciparum [1], 3% with Plasmodium falciparum [2] and 0% in the experiment on HepG2.
Consider `Cc1onc(-c2ccccc2)c1-c1nc(NCCC(c2ccccc2)c2ccccc2)no1`, for which the figures for the Inhibition in the experiment on Plasmodium falciparum [1], with Plasmodium falciparum [2] and with HepG2 were 100%, 78% and 0%, respectively.
Turning to `Cc1cc(Nc2ccnc(-c3ccc(Cl)cc3)n2)ccn1`, the Inhibition in the experiment with Plasmodium falciparum [1] is on record as 94%; in the experiment with Plasmodium falciparum [2], 23%; in the experiment with HepG2, 6%.
Taken in the same sequence, the figures for `COc1ccc2nccc([C@@H](O)CN3CCC(NCc4cnc5snnc5c4)C(F)C3)c2c1.Cl` (some centres not stated) were 83%, 88% and 13%.
For the compound `CN1CCC(NCc2ccc(-c3ccc(Cl)cc3)cc2)CC1`, the Inhibition was 99% with Plasmodium falciparum [1], 43% in the experiment with Plasmodium falciparum [2] and 50% in the experiment with HepG2.
Taken in the same sequence, the figures for `CCCCN1CC[C@@H](CCC(O)c2ccnc3ccc(OCCC(C)C)cc23)[C@@H](CC)C1.O=C(O)C(=O)O` (some centres not stated) were 94%, 90% and 22%.
As for `CCOc1c(N2CCN(CCCCNC(=O)c3ccc(NC(=O)c4ccc(Cl)cc4)cc3)CC2)ccc2ccccc12.Cl`, the results for the Inhibition in the experiment with Plasmodium falciparum [1], in the experiment on Plasmodium falciparum [2] and in the experiment on HepG2 were 100%, 45% and 18%, respectively.
Taken in the same sequence, the figures for `O=C(/C=C/c1cccc(Br)c1)NCCCCCN1CCC(c2c[nH]c3ccccc23)CC1` were 100%, 15% and 38%.
Consider `CCCCCCn1c(Sc2ccc(C#N)c([N+](=O)[O-])c2)nnc1-c1ccc(OC)cc1`, for which the figures for the Inhibition with Plasmodium falciparum [1], in the experiment with Plasmodium falciparum [2] and in the experiment with HepG2 were 95%, 51% and 19%, respectively.
In the case of `CCc1nc(N)nc(N)c1-c1ccc(F)cc1`, the Inhibition in the experiment with Plasmodium falciparum [1] came to 96%; with Plasmodium falciparum [2], 0%; in the experiment with HepG2, 52%.
The like results for `COc1ccc2nccc(N3C[C@H]4C[C@@H]3CN4CCNCc3ccc4c(n3)NC(=O)CS4)c2n1.Cl` were, in that order, 99%, 0% and 21%.
For the compound `CC(C)(C)c1ccc(NC(=O)c2cccc(CN3CCCN(Cc4cccc(O)c4)CC3)c2)cc1.O=C(O)C(F)(F)F`, the Inhibition in the experiment with Plasmodium falciparum [1] is reported as 100%; in the experiment with Plasmodium falciparum [2], 69%; in the experiment with HepG2 it was 97%.
The like results for `CN1CCC(C(=O)Nc2cccc(-c3cccc(-c4nc5cc(F)ccc5[nH]4)c3)c2)CC1` were, in that order, 100%, 27% and 32%.
Taken in the same sequence, the figures for `Cc1nc(N/C(N)=N/C(=O)NC2CCCCC2)nc2ccccc12` were 95%, 99% and 21%.
Turning to `COc1ccc(Cl)cc1N1CCN(CCCNC(=O)c2ccc(-c3nc4cc(Cl)c(F)cc4[nH]3)c(F)c2)CC1`, the Inhibition in the experiment on Plasmodium falciparum [1] is 100%; in the experiment on Plasmodium falciparum [2], 91%; in the experiment on HepG2, 21%.
Turning to `COc1ccc2nccc([C@@H](O)CN3CCC(NCc4ccc(OC)c(NC(C)=O)c4)CC3)c2c1`, the values for the Inhibition with Plasmodium falciparum [1], with Plasmodium falciparum [2] and in the experiment on HepG2 were 90%, 0% and 0%, respectively.
`CCCCN(CCCC)CCOc1cc2c(cc1OC)CCN2C(=O)/C=C/c1ccccc1Cl.Cl`: the figures for the Inhibition with Plasmodium falciparum [1], in the experiment on Plasmodium falciparum [2] and in the experiment on HepG2 were 87%, 31% and 13%, respectively.
Taken in the same sequence, the figures for `O=C(CN1CCN(S(=O)(=O)C=Cc2ccccc2)CC1)Nc1cc(C(F)(F)F)ccc1Cl` were 96%, 63% and 23%.
Take `COc1ccc(-c2cnc3[nH]cc(-c4ccc(C(=O)O)cc4)c3c2)cn1.O=C(O)C(F)(F)F`: the Inhibition in the experiment with Plasmodium falciparum [1] worked out at 95%; in the experiment on Plasmodium falciparum [2] it was 99%; in the experiment with HepG2, 35%.
As for `O=C(O)C(F)(F)F.OCCN1CCN(Cc2cccc(-c3cccc(-c4nc5cc(F)ccc5[nH]4)c3)c2)CC1`, the values for the Inhibition with Plasmodium falciparum [1], in the experiment on Plasmodium falciparum [2] and in the experiment on HepG2 were 100%, 99% and 41%, respectively.
Taken in the same sequence, the figures for `CC(C)n1ncc2c3c(N)nc(N)nc3ccc21` were 98%, 6% and 64%.
As to `Cc1[nH]c(C)c(-c2ccc(OCCn3cnc(Cl)c3Cl)cc2)c(=O)c1Br`, the values for the Inhibition in the experiment on Plasmodium falciparum [1], in the experiment on Plasmodium falciparum [2] and in the experiment on HepG2 were 95%, 35% and 2%, respectively.
The like results for `Clc1ccc(Sc2cncnc2N2CCOCC2)cc1` were, in that order, 95%, 0% and 66%.
In the case of `O=C(Nc1ccc(-c2cccc(-c3nc4cc(C(F)(F)F)ccc4[nH]3)c2)cc1)c1cccnc1`, the Inhibition came to 100% with Plasmodium falciparum [1], 24% in the experiment with Plasmodium falciparum [2] and 74% with HepG2.
Turning to `CN1CCC(NCc2cccc(-c3ccc(S(=O)(=O)NCc4ccccc4)cc3)c2)CC1.O=C(O)C(F)(F)F`, the Inhibition amounted to 100% in the experiment with Plasmodium falciparum [1], 93% in the experiment on Plasmodium falciparum [2] and 61% in the experiment on HepG2.
For the compound `Nc1ncc(-c2ccc3nccc(-c4ccncc4)c3c2)cc1S(=O)(=O)N1CCOCC1`, the figures for the Inhibition with Plasmodium falciparum [1], in the experiment on Plasmodium falciparum [2] and in the experiment with HepG2 were 100%, 99% and 39%, respectively.
Taken in the same sequence, the figures for `COc1ccc2c(=O)ccn(CCN3CCC(NCc4ccc5c(n4)NC(=O)CS5)CC3)c2c1.Cl` were 98%, 99% and 7%.
The like results for `CN(CCCN(C)c1cc(NC(=O)c2cccc(F)c2)ccn1)Cc1cccc(O)c1.O=C(O)C(F)(F)F` were, in that order, 92%, 4% and 0%.
